Screening results as filed in PubChem.
12-LOX inh – Primary qHTS assay for inhibitors of human arachidonate 12S-lipoxygenase (ALOX12): Round 2 | Polyunsaturated fatty acid lipoxygenase ALOX12 (Homo sapiens), P18054 | purified 12hLO, xylenol orange hydroperoxide absorbance | Potency, µM (titrated, usually from 108 µM), actives largely listed as inhibitors | 580,000 compounds, 1.1% hits | AID 1671190, 2021
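Purified human 12hLO at 150 nM in 25 mM Hepes, 0.01% Triton X-100, pH 7.0, preincubated 15 min at room temperature with compound. Reaction started with 40 uM arachidonic acid, 30 min at room temperature. Hydroperoxide measured by Fe-xylenol orange, 573/405 nm absorbance ratio.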
ELG1 DNA repair – qHTS screen for small molecules that inhibit ELG1-dependent DNA repair in human embryonic kidney (HEK293T) cells expressing luciferase-tagged ELG1. 330,000 compounds, 2.3% hits. HEK293T ELG1-luciferase reporter, luminescence, 16 h; DNA damage induced by 5-fluorouridine. Potency, µM (highest dose often 46.1 µM), usual class: inhibitors; further: nearly all actives have a fitted effect of over 55% in size
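HEK293T cells expressing luciferase-tagged ELG1 (2,000/well) received 5-Fluorouridine plus compound or DMSO for 16 hr at 37 °C. Luciferase was read by ONE-Glo luminescence after 30 min at room temperature.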
TDP1 cell noCPT – qHTS for Inhibitors of human tyrosyl-DNA phosphodiesterase 1 (TDP1): qHTS in cells in absence of CPT | AID 686978, 2013 | 420,000 compounds, 15% hits | Potency, µM (highest dose often 46.2 µM), actives largely listed as inhibitors | DT40 Tdp1-/- hTDP1 cells, no CPT, ATP luminescence, 48 h; further: nearly all actives have a fitted effect of over 55% in size
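Stably hTDP1-transfected Tdp1-null chicken DT40 cells were treated with library compounds minus camptothecin and grown for at least 48 hr at 37 °C, after which cellular ATP was quantified by luminescence.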
TDP1 cell CPT – qHTS for Inhibitors of human tyrosyl-DNA phosphodiesterase 1 (TDP1): qHTS in cells in presence of CPT; chicken DT40 Tdp1-/-;hTDP1 cells + 20 nM CPT, ATP luminescence, 48 h; Potency, µM (top dose mostly 46.2 µM), usual class: inhibitors; AID 686979, 2013; 420,000 compounds, 12% hits; further: nearly all actives have a fitted effect of over 55% in size
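Cell growth measured by CellTiter-Glo luminescence after a minimum 48 h, 37 C compound exposure with 20 nM CPT in Tdp1-knockout DT40 cells stably expressing hTDP1, seeded 400/well; qHTS titration format.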
RORg inh – qHTS for inhibitors of ROR gamma transcriptional activity; Nuclear receptor ROR-gamma (Mus musculus), P51450; Drosophila S2 Gal4-RORgamma UAS-luciferase reporter, 20 h; Potency, µM (highest dose often 53.6 µM), hits mostly inhibitors; 310,000 compounds, 5.4% hits; AID 2551, 2010; further: nearly all actives have a fitted effect of over 60% in size
Target sequence (P51450 whole entry, looked up, the tested form may be a part): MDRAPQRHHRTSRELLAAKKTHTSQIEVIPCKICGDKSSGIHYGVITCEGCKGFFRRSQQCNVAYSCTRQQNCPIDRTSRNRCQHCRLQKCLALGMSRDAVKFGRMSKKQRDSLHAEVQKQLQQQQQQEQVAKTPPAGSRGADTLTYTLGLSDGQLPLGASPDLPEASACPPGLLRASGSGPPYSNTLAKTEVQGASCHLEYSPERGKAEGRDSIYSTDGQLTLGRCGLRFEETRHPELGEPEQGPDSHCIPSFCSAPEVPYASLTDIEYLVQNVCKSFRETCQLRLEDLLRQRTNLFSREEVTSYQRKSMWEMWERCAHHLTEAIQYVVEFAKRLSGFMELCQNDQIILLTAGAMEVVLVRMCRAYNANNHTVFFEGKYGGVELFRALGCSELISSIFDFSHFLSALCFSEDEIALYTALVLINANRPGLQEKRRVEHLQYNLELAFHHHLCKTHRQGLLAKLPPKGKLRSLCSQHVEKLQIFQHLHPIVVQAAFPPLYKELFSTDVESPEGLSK
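Using a luciferase readout, inhibitors were identified by reduced reporter activity in Drosophila cells coexpressing a copper-inducible Gal4–ROR gamma fusion and UAS-driven Photinus luciferase, incubated 20 hr after 700 uM copper sulfate.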
Gal4-VP16 FLuc – VP16 counterscreen qHTS for inhibitors of ROR gamma transcriptional activity; Drosophila S2 Gal4-VP16 UAS-luciferase, luminescence, 20 h; Potency, µM (highest dose often 53.6 µM), hits mostly inhibitors; 310,000 compounds, 3.5% hits; AID 2546, 2010;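 further: Gal4-VP16 expression switched on by copper sulfate through the metallothionein promoter; nearly all actives have a fitted effect of over 50% in size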
Numbers stand for hits; i = inactive; ? = inconclusive; nt = no result given. In the library only some 15% were active in any assay of this set; here they are far more common. The call rests on the fitted dose curve; in most records, active means well fitted curve in the direction sought with a large enough effect; inconclusive means small, poorly fitted or top-dose-only effect, or another doubt; inactive means no such curve, though single readings can be large; an effect the other way counts as inactive or inconclusive.

SMILES	12-LOX inh	ELG1 DNA repair	TDP1 cell noCPT	TDP1 cell CPT	RORg inh	Gal4-VP16 FLuc
C=CCn1cc(-c2c(-c3ccccc3)ncn2CCCC2CCOC2)cn1 (stereo not drawn)	i	nt	nt	nt	nt	nt
CCOC(=O)c1[nH]ncc1CN1CCCC(C(=O)c2cccc3ccccc23)C1 (stereo not drawn)	i	i	i	i	i	i
Cc1ccccc1-c1nc2cc(Cl)ccc2c(=O)o1	?	i	16.4µM	?	i	i
CC1CCN(c2nc(-c3ccc(C(C)(C)C)cc3)nc3ccccc23)CC1	i	nt	?	?	nt	nt
CSc1nc2sc3c(c2c(=O)n1-c1ccc(C)cc1)CCCC3	i	nt	8.2µM	?	nt	nt
CC(=O)c1c(C)[nH]c(C(=O)Cn2cnc3c2c(=O)n(C)c(=O)n3C)c1C	i	nt	nt	nt	nt	nt
COc1ccc(S(=O)(=O)Cc2ccc(C(=O)NCCc3cc(OC)ccc3OC)o2)cc1	i	?	?	?	i	i
Cn1cc(CN2C[C@@H](F)[C@@H](OCc3nc4ccccc4o3)C2)c2ccccc21	i	nt	nt	nt	nt	nt
CC(C)c1ccc(C(=O)NN2CCOCC2)cc1	i	i	i	i	?	?
COc1ccc(OC)c(NC(=O)c2ccccc2N(Cc2ccccc2)S(C)(=O)=O)c1	i	?	?	14.6µM	?	i
Cc1ccc(S(=O)(=O)N2CCCc3ccccc32)c(C)c1	i	nt	nt	nt	nt	nt
COc1ccccc1Cc1c(-c2cccc(Br)c2)nc2ccc(Cl)cn12	i	nt	?	?	nt	nt
Clc1ccccc1C1CC(c2ccccc2)=Nc2ccccc2N1 (stereo not drawn)	i	i	?	?	i	i
C[n+]1c(-c2ccccc2)sc([S-])c1-c1ccccc1	?	nt	9.2µM	23µM	nt	nt
O=C(NC1CCCCC1)C(c1ccc(F)cc1)N(Cc1ccco1)C(=O)CN1C(=O)c2ccccc2S1(=O)=O (stereo not drawn)	i	i	18µM	?	i	?
COc1ccc(-c2noc(CN(C(C)C)S(=O)(=O)c3ccc(Br)cc3)n2)cc1	i	nt	23µM	?	nt	nt
COc1ccc(CCNC(=O)C(=O)c2cn(CC(=O)N3CCCC3)c3ccccc23)cc1	i	nt	21µM	i	nt	nt
CC(=O)Nc1ccc(CN(C)c2c(C)nc3ccc(C(=O)NC4CCN(Cc5ccccc5)CC4)cn23)cc1	i	nt	?	?	nt	nt
C=CCC[C@H](CCCCC)OC(=O)/C=C/[C@H](O)[C@@H](O)C[C@H](O)CC=C	i	nt	26µM	?	nt	nt
CCOC(=O)c1c(NC(=O)CSc2nnc(CNc3ccc(F)cc3)o2)sc(C)c1C	i	?	i	i	i	i
Cc1cc(N2CCN(C(=O)c3ccoc3)CC2)n2nc(-c3ccccc3)cc2n1	i	nt	18µM	?	nt	nt
CCCCN(CC)CCCNC(=O)Nc1sc2nc3n(c(=O)c2c1C)CCC(C)CC3 (stereo not drawn)	i	nt	20.6µM	?	nt	nt
CCN(CC)c1ccc(NC(=O)c2sc3ccccc3c2Cl)cc1	i	nt	21µM	21µM	nt	nt
O=C1CSC(=NC2CCCCC2)N1	i	i	18µM	23µM	?	?
COc1cc(OC)c(N(C)C(=O)Nc2cn(CC(C)C)c(=O)c3ccccc23)cc1Cl	i	nt	23.1µM	20.6µM	nt	nt
Cc1cc(=O)oc2cc(OCC3CC(c4ccc(N(C)C)cc4)=NO3)ccc12 (stereo not drawn)	i	i	i	i	i	i
CCc1ccc(NC(=O)C2CCC(CNS(=O)(=O)c3ccc4c(c3)CC(C)N4C(C)=O)CC2)cc1 (stereo not drawn)	i	nt	7.3µM	21µM	nt	nt
CC1=C[C@@H](CNC(=O)COc2ccccc2)[C@H](C(C)C)C[C@H]1Cc1nc2ccncc2[nH]1	i	nt	nt	nt	nt	nt
Cc1cc(C)cc(NC(=O)C2CCCCN2S(=O)(=O)c2ccccc2)c1 (stereo not drawn)	i	nt	13µM	21µM	nt	nt
O=C(NCc1ccccc1)c1ccc(CS(=O)(=O)c2ccccc2)o1	i	i	16µM	2.6µM	i	i
